According to PubChem BioAssay (NCATS):
Records with an inconclusive call do not appear. The source made the active and inactive calls. Unless noted, calls come from the whole dose curve; as a rule, active = well fitted curve in the direction sought with a large enough effect; inconclusive = small, poorly fitted or top-dose-only effect, or another doubt; inactive = no such curve, though single readings can be large; an effect the other way counts as inactive or inconclusive. *1 amine or outer side, *2 acyl side, *3 side chain or, on linkers, in order; H or OH if unused. Where a SMILES comes first, the peptide text is derived from it. Bridges are numbered along the chain shown (N, C = ends). [ ]: non-standard residue; d: D form. The star is where a group is joined. ξ: configuration not given here. X10 = NC1=NCCC(C(N[*:1])C(=O)[*:2])N1; ΔAla(3-NHCONH2) = NC(=O)NC=C(N)C(=O)O; ξβ3hOrn = NCCCC(N)CC(=O)*; Dap = NC[CH](N)C(=O)O

Tests used:
[1] = Primary qHTS for inhibitors of La Crosse Virus (LACV) - induced cell death in SH-SY5Y cells (AID 1508616);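 note: top concentration of the series differs between compounds; 0% = infected DMSO wells and 100% = uninfected DMSO wells; higher means more rescue of cells from virus-induced death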
How it was run: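 SH-SY5Y cells (6000/well) plated 24 h, then given compounds by pin transfer and LACV at 0.01 MOI for 6 days at 37C. Viability measured by ATPLite luminescence, normalized to infected DMSO and uninfected DMSO.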

[2] = target: Calcium and integrin-binding protein 1 (Homo sapiens) (UniProt Q99828); assay: Primary qHTS for Identification of Calcium Integrin Binding Protein 1 (CIB1) Competitor (AID 1508620);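 note: GST tagged CIB1 binding a fluorescein labelled alphaIIb integrin peptide tracer; top concentration of the series differs between compounds; % is set by controls: 0 for no effect and ±100 for the full control effect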
Chain of Calcium and integrin-binding protein 1 (Homo sapiens) (Q99828 whole entry, looked up): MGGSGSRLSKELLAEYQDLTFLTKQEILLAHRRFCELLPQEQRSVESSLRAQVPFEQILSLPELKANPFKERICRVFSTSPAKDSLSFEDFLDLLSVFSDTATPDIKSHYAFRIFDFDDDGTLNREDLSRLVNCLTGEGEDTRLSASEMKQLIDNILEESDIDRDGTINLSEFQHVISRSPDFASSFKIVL
How it was run: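 CIB1-GST (1 uM final) and compound incubated 15 min at room temperature before adding FITC-alphaIIb peptide tracer (100 nM final). Competition for binding read by fluorescence polarization (ex 480, em 540) after another 15 min at room temperature.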

[3] = A High-Content qHTS Against Drug Library for the Identification of Small Molecules that Inhibit DYT1 Early Onset Primary Dystonia-Associated Cell Pathology (AID 1645839; calls by dose curve; note: series mostly up to about 46 µM)
How it was run: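 In this high-content image screen, delE TorsinA mislocalization in inducible Flp-In 293 cells is scored as %pathology, with cell count serving as the counterscreen. Compound exposure lasts 48 h under tetracycline induction in reduced-serum medium.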

[4] = Counterscreen qHTS for small molecule stabilizers of the endoplasmic reticulum resident proteome: GLuc-NoTag assay (AID 1508627);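 note: SH-SY5Y cells given compound then 100 nM thapsigargin to empty ER calcium; series mostly up to about 76 µM; 0% = thapsigargin alone and -100% = DMSO vehicle control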
How it was run: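 Luminescence of Gaussia luciferase secreted into the medium (coelenterazine, 0.07x final, unlysed cells) was the read-out. Human SH-SY5Y neuroblastoma cells constitutively secreting untagged GLuc received compound for 19 h, then 100 nM thapsigargin for 4 h.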

[5] = Confirmatory qHTS for small molecule stabilizers of the endoplasmic reticulum resident proteome: Secreted ER Calcium Modulated Protein (SERCaMP) assay (AID 1508628); note: nearly all actives have a fitted effect of over 40% in size; note: potency is the fitted concentration of half-maximal effect
How it was run: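 SH-SY5Y cells stably expressing GLuc-SERCaMP, treated 16 h with compound (primary 1.53, 7.67, 38.3 uM; confirmation 11 concentrations, up to 76.6 uM), then 100 nM thapsigargin for 4 h. Secreted Gaussia luciferase in medium read by coelenterazine luminescence.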

[6] = Cell Viability qHTS for small molecule stabilizers of the endoplasmic reticulum resident proteome (AID 1508629); details: cell viability counter-screen, 100 nM thapsigargin for final 4 h;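 note: human SH-SY5Y neuroblastoma cells carrying the GLuc-SERCaMP reporter; compound exposure about 46 h in total before the viability read; % is set by controls: 0 for no effect and ±100 for the full control effect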
[7] = Primary qHTS for small molecule stabilizers of the endoplasmic reticulum resident proteome: Secreted ER Calcium Modulated Protein (SERCaMP) assay (AID 1508630); note: % is set by controls: 0 for no effect and ±100 for the full control effect
How it was run: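 GLuc-SERCaMP-expressing SH-SY5Y cells, pretreated 16 h with compound, are challenged with thapsigargin to empty ER calcium stores; after 4 h, coelenterazine is added directly to the medium and luminescence is imaged.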

O=C(O)CCCC[C@@H]1SC[C@@H]2NC(=O)N[C@@H]21
inactive: outcome [1] | Potency [2] | Potency [3]

COc1c(N2C[C@@H]3CCCN[C@@H]3C2)c(F)cc2c(=O)c(C(=O)O)cn(C3CC3)c12
inactive: outcome [1] | Potency [2] | Potency [3]

CC(NN)c1ccccc1 (stereo not drawn)
inactive: outcome [1] | Potency [2] | Potency [3]

O=C(O)C(=O)Nc1cccc(-c2nn[nH]n2)c1
inactive: outcome [1] | Potency [2] | Potency [3]

CCn1ccc(NS(=O)(=O)c2ccc(N)cc2)nc1=O
inactive: outcome [1] | Potency [2] | Potency [3]

C[N+]1(C)CCC(OC(=O)C(O)(c2ccccc2)C2CCCC2)C1 (stereo not drawn)
inactive: outcome [1] | Potency [2] | Potency [3]

CCc1cc(S(=O)(=O)O)c2cc(C(C)C)cccc1-2
inactive: outcome [1] | Potency [2] | Potency [3]

NC(=O)NS(=O)(=O)c1ccc(Cl)cc1
inactive: outcome [1] | Potency [2] | Potency [3]

CC1CC(=O)NN=C1c1ccc(NCC(C)(C)NCC(O)COc2cc(Cl)ccc2C#N)cc1 (stereo not drawn)
inactive: outcome [1] | Potency [2] | Potency [3]

c1ccc2c(c1)CCc1ccccc1N2
inactive: outcome [1] | Potency [2] | Potency [3]

CN1C(CSCC(F)(F)F)Nc2cc(Cl)c(S(N)(=O)=O)cc2S1(=O)=O (stereo not drawn)
inactive: outcome [1] | Potency [2] | Potency [3]

CCC(=O)O[C@H]1[C@H](O[C@@H]2[C@@H](C)[C@H](O[C@H]3C[C@@](C)(OC)[C@@H](O)[C@H](C)O3)[C@@H](C)C(=O)O[C@H](CC)[C@@](C)(O)[C@H](O)[C@@H](C)C(=O)[C@H](C)C[C@@]2(C)O)O[C@H](C)C[C@@H]1N(C)C
inactive: outcome [1] | Potency [4] | max response [6] 17.4% | Potency [3]
active: Potency [5] 20 µM

CCCCOC(=O)CCCCCCCCC(=O)OCCCC
inactive: outcome [1] | Potency [2] | Potency [3]

CCC(C(=O)OCCN1CCOC(c2ccccc2)C1C)c1ccccc1 (stereo not drawn)
inactive: outcome [1] | Potency [2] | Potency [3]

CC(=O)N1CCN(c2ccc(O)cc2)CC1
inactive: outcome [1] | Potency [2] | Potency [3]

Nc1nnnn1-c1ccccc1
inactive: outcome [1] | Potency [2] | Potency [3]

C=CCOc1cc(Cl)ccc1C(=O)NCCN(CC)CC
inactive: outcome [1] | Potency [2] | Potency [3]

O=C1c2ccccc2CCc2ccccc21
inactive: outcome [1] | Potency [2] | Potency [3]

Cc1cnc(NS(=O)(=O)c2ccc(N)cc2)nc1
inactive: outcome [1] | Potency [2] | Potency [3]

N[C@@H](Cc1cc(I)c(O)c(I)c1)C(=O)O
inactive: outcome [1] | Potency [4] | Potency [5] | max response [6] 10.7% | Potency [7] | Potency [3]

CC(C)(C)c1cc(C=O)cc(C(C)(C)C)c1O
inactive: outcome [1] | Potency [2] | Potency [3]

N#CC1(c2ccc(F)cc2)CCC(=O)CC1
inactive: outcome [1] | Potency [2] | Potency [3]

Brc1ccccc1-c1ccccc1
inactive: outcome [1] | Potency [2] | Potency [3]

CCN1CCN(C(=O)N[C@@H](C(=O)N[C@@H]2C(=O)N3[C@@H]2SC(C)(C)[C@H]3C(=O)O)c2ccccc2)C(=O)C1=O
inactive: outcome [1] | Potency [2] | Potency [3]

Nc1ccc(C(=O)OCC(O)CO)cc1 (stereo not drawn)
inactive: outcome [1] | Potency [2] | Potency [3]

O=C(CCCl)NCc1ccccc1
inactive: outcome [1] | Potency [2] | Potency [3]

COc1cc(S(N)(=O)=O)cc(C(=O)O)c1OC
inactive: outcome [1] | Potency [2] | Potency [3]

COc1cc2c(cc1OC)C(=O)CC2
inactive: outcome [1] | Potency [7]

Cc1ccc(C(=O)C(=O)O)cc1C
inactive: outcome [1] | Potency [2] | Potency [3]

O=C1CC[C@H](C(=O)N2CCCCC2)N1
inactive: outcome [1] | Potency [2] | Potency [3]

CCOc1ccccc1OCC1CNCCO1 (stereo not drawn)
inactive: outcome [1] | Potency [2] | Potency [3]

CC(=O)OC[C@H]1O[C@@H](OC(C)=O)[C@H](OC(C)=O)[C@@H]1OC(C)=O
inactive: outcome [1] | Potency [2] | Potency [3]

CCOC(=O)c1ccc(OCCN2C[C@H](O)[C@@H](O)[C@H](O)[C@H]2CO)cc1
inactive: outcome [1] | Potency [2] | Potency [3]

O=C(c1ccccc1)c1ccccc1
inactive: outcome [1] | Potency [2] | Potency [3]

CCCC(CCC)(C(=O)OCC)C(=O)OCC
inactive: outcome [1] | Potency [2] | Potency [3]

CO/N=C(\C(=O)O)c1csc(NC(=O)CCl)n1
inactive: outcome [1] | Potency [2] | Potency [3]

NCCCC(N)CC(=O)NCC1NC(=O)C(CO)NC(=O)C(N)CNC(=O)C(C2CCN=C(N)N2)NC(=O)C(=CNC(N)=O)NC1=O (stereo not drawn) (H-[Dap]S[Dap](ξβ3hOrn)[ΔAla(3-NHCONH2)][X10]; lactam 1-C; configuration not given here)
inactive: activity change [1] 8.73% [at 0.0343 µM] | activity change, negative = inhibition [2] -1.21% [at 1.07 µM] | % pathology change, negative = correction [3] -14.9% [at 0.369 µM]

CN1C(=O)c2ccccc2C1=O
inactive: outcome [1] | Potency [2] | Potency [3]
